Laboratory results published in PubChem BioAssay.
Calls of active or inactive are those of the source.

Experiments:
[1] = test system: Plasmodium falciparum Sir2 (PF13_0152, Sir2A); assay: pfSir2 binders on small-molecule microarrays, primary screen, biochemical, small-molecule microarray, 635 nm fluorescence (AID 1098); conditions: small-molecule microarray binding, fluorescence 635 nm; higher = more signal;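 note: score merges spot fluorescence intensity with its signal-to-noise ratio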
[2] = small-molecule microarray binders of probe aDKK1, primary screen, biochemical, biotinylated probe, 635/667 nm fluorescence (AID 1099); conditions: higher = more signal;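 note: score merges 667nm spot fluorescence with signal to noise across triplicate slides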
[3] = small-molecule microarray binders of probe aCHRDL2, primary screen, biochemical, biotinylated probe, 635/667 nm fluorescence (AID 1100); conditions: higher = more signal
[4] = splicing luciferase reporter signal modulators, primary screen, spliceosome inhibition project, cell-based, HEK293, splice +/- reporter (AID 1101); conditions: luminescence, 24 h, higher = more signal, called active from +8 up or from −8 down;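 note: HEK293 cells carrying a splicing-competent luciferase reporter gene; test concentration not given here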
[5] = molecular target: Fibroblast growth factor 10 (Homo sapiens) (UniProt O15520); assay: FGF10 binders on small-molecule microarrays, primary screen, biochemical, small-molecule microarray, 635 nm fluorescence (AID 1102); conditions: FGF10 binding, fluorescence 635 nm, higher = more signal
Fibroblast growth factor 10 (Homo sapiens), sequence (O15520 whole entry, looked up): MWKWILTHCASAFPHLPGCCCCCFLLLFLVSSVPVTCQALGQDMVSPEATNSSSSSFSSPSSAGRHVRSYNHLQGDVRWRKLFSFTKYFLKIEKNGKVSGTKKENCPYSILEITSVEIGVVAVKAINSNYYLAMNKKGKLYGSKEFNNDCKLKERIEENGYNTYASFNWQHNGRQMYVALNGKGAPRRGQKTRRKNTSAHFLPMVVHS

[6] = test system: glycogen synthase kinase-3 (GSK3A per assay name; protocol says GSK3B); assay: GSK3 binders on small-molecule microarrays, primary screen, biochemical, small-molecule microarray, 635 nm fluorescence, GSK3A (AID 1103); conditions: small-molecule microarray binding, fluorescence 635 nm; higher = more signal; note: the record names both GSK3A and GSK3B
[7] = molecular target: Epidermal growth factor receptor (Homo sapiens) (UniProt P00533); assay: EGFR binders on small-molecule microarrays, primary screen, biochemical, small-molecule microarray, 635 nm fluorescence (AID 1104); conditions: EGFR binding, higher = more signal;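 note: score merges 667 nm emission intensity with spot signal to noise over triplicate slides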
Epidermal growth factor receptor (Homo sapiens), sequence (P00533 whole entry, looked up): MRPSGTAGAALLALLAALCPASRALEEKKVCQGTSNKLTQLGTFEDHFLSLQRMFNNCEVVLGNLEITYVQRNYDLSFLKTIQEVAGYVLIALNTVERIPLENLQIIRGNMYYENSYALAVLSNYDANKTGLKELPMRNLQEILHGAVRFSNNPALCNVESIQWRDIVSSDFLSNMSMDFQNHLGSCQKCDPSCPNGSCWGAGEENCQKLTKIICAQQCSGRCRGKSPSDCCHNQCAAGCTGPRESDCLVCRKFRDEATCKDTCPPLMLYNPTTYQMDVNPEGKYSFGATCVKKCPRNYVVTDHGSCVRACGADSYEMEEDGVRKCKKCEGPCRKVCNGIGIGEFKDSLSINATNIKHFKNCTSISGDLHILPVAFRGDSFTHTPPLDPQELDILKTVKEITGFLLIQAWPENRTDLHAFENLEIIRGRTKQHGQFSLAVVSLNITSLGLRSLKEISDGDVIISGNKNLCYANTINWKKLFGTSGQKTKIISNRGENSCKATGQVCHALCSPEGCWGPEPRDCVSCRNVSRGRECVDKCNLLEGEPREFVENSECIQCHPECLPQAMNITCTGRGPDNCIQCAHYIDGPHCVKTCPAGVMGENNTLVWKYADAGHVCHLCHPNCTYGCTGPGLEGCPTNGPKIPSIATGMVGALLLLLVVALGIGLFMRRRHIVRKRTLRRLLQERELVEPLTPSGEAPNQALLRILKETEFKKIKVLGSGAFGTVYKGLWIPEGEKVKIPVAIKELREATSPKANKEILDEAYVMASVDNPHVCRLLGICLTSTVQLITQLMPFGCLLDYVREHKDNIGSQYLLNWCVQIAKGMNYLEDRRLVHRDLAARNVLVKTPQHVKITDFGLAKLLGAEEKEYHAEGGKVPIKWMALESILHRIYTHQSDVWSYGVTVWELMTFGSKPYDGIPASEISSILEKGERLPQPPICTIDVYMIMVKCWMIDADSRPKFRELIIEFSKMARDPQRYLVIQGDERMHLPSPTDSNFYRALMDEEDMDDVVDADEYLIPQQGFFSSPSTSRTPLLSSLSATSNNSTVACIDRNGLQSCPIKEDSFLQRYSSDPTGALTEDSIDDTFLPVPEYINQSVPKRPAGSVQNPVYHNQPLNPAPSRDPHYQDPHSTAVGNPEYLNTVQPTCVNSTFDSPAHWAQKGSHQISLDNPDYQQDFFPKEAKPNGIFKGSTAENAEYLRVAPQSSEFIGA

[8] = molecular target: Follistatin-related protein 3 (Homo sapiens) (UniProt O95633); assay: FSTL3 binders on small-molecule microarrays, primary screen, biochemical, small-molecule microarray, 635 nm fluorescence (AID 1105); conditions: FSTL3 binding, higher = more signal;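 note: score merges emission near 667 nm and signal to noise per printed spot across three slides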
Follistatin-related protein 3 (Homo sapiens), sequence (O95633 whole entry, looked up): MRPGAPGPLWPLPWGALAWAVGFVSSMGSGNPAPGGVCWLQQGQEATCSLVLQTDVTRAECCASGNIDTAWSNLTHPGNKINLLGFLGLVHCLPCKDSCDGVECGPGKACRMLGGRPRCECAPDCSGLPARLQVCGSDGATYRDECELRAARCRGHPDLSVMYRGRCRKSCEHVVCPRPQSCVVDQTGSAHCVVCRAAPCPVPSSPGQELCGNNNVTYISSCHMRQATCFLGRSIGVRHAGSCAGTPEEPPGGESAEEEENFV

[9] = molecular target: Dickkopf-related protein 1 (Homo sapiens) (UniProt O94907); assay: DKK1 binders on small-molecule microarrays, primary screen, biochemical, small-molecule microarray, 635 nm fluorescence scan (AID 1106); conditions: DKK1 binding, higher = more signal;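 note: score merges emission near 667 nm with signal to noise over three replicate slides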
Dickkopf-related protein 1 (Homo sapiens), sequence (O94907 whole entry, looked up): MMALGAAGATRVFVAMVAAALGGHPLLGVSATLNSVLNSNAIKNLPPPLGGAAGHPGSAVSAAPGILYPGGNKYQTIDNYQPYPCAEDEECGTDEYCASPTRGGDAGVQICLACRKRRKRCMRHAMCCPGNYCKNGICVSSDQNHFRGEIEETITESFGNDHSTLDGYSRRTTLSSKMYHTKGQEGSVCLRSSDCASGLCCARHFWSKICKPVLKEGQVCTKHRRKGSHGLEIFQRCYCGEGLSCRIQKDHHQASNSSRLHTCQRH

[10] = test system: Inhibin beta A chain (activin A); assay: INHBA (activin A) binders on microarrays, primary screen, biochemical, small-molecule microarray, 635 nm fluorescence scan (AID 1107); conditions: small-molecule microarray binding, higher = more signal;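 note: mouse activin A protein probed at 4.33 µg/mL on printed slides; score merges bound-protein fluorescence near 667 nm with spot signal-to-noise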
[11] = test system: Human papillomavirus type 1a protein E7 (residues 44-93); assay: HPV1a E7 fragment binders on microarrays, primary screen, biochemical, small-molecule microarray, residues 44-93, 635 nm fluorescence (AID 1108); conditions: small-molecule microarray binding, fluorescence 635 nm; higher = more signal;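 note: E7 fragment applied at 1 µg/mL in TBST for 1 h at 4 C; score combines spot fluorescence with its signal to noise ratio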
[12] = modulators of HCV replicon luciferase signal, primary screen, HCV replication inhibitor project, Huh7 cells, luciferase reporter (AID 1109); conditions: 48 h, higher = more signal;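 note: huh7 hepatoma cells harbouring a luciferase neomycin HCV replicon reporter; luciferase luminescence as measure of HCV replicon replication; test concentration not given here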
[13] = molecular target: Left-right determination factor 2 (Homo sapiens) (UniProt O00292); assay: LEFTY2 binders on small-molecule microarrays, primary screen, biochemical, small-molecule microarray, 635 nm fluorescence scan (AID 1110); conditions: LEFTY2 binding, higher = more signal
Left-right determination factor 2 (Homo sapiens), sequence (O00292 whole entry, looked up): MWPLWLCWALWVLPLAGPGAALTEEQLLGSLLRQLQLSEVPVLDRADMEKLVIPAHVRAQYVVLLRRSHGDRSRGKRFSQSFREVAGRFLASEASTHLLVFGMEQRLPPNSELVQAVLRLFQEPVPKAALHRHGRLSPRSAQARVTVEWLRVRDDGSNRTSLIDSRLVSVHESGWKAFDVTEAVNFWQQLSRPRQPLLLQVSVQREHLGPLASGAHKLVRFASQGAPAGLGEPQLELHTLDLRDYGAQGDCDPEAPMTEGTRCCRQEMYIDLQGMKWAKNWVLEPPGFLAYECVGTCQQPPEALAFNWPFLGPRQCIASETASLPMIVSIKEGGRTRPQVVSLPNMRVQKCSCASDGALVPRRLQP

[14] = molecular target: Calmodulin-1 (Homo sapiens) (UniProt P0DP23); assay: CALM1 binders on microarrays, EGTA buffer, profiling panel, biochemical, small-molecule microarray, Cy5-labelled CALM1 (AID 1111); conditions: Cy5-CALM1 binding fluorescence, higher = more signal;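 note: labelled calmodulin applied in Tris saline Tween buffer holding calcium plus EGTA and DTT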
[15] = molecular target: Calmodulin-1 (Homo sapiens) (UniProt P0DP23); assay: calcium-bound CALM1 binders on microarrays, profiling panel, artefact control for SMM control-protein annotation, biochemical, small-molecule microarray, Cy5-labelled CALM1, plus calcium (AID 1112); conditions: Cy5-CALM1 binding fluorescence, higher = more signal;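 note: score merges spot fluorescence with signal to noise from triplicate slides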
[16] = small-molecule microarray binders of probe aWnt5a, primary screen, biochemical, biotinylated probe, 635/667 nm fluorescence (AID 1113); conditions: higher = more signal;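 note: score merges 667 nm fluorescence intensity with signal-to-noise per printed feature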
[17] = small-molecule microarray binders of probe aShh, primary screen, biochemical, biotinylated probe, 635/667 nm fluorescence (AID 1114); conditions: higher = more signal;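 note: probe is biotin-labelled aShh protein from a stem cell growth factor screen; measures binding of labelled protein to compounds printed on the slide; score merges feature fluorescence at 667 nm with signal-to-noise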
[18] = small-molecule microarray binders of probe aNog, primary screen, biochemical, biotinylated probe, 635/667 nm fluorescence (AID 1115); conditions: higher = more signal;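 note: probe is biotinylated aNog protein used at 0.15 µg/mL for 1 h at 4 C; z-score combines 667 nm fluorescence of each spot with its signal to noise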
[19] = molecular target: Torsin-1A-interacting protein 1 (Homo sapiens) (UniProt Q5JTV8); assay: LAP1 binders from COS7 cell lysate, primary screen, small-molecule microarray, 635/667 nm fluorescence (AID 1116); conditions: COS7-hLAP1 lysate binding, 635 nm fluorescence, higher = more signal
Torsin-1A-interacting protein 1 (Homo sapiens), sequence (Q5JTV8 whole entry, looked up): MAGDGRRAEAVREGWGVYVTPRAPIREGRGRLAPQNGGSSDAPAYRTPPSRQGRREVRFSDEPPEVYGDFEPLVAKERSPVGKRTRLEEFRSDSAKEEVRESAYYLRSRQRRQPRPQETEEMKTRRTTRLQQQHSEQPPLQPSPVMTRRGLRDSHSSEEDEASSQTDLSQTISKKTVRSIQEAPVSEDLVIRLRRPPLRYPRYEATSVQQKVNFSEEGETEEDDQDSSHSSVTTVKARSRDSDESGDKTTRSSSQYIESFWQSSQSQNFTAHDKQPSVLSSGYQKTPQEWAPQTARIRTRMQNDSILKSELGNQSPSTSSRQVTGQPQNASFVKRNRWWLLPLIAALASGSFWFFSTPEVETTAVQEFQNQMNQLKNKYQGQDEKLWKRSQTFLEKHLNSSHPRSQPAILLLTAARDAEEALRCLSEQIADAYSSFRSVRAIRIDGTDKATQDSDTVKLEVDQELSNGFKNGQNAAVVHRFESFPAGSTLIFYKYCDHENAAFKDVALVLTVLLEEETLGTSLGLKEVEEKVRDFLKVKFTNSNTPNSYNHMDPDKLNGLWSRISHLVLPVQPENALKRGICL

[20] = molecular target: Alpha-bungarotoxin (Bungarus multicinctus) (UniProt P60615); assay: alpha-bungarotoxin binders on microarray, profiling panel, artefact control for SMM control protein annotation, biochemical, small-molecule microarray, Alexa647 label, 635/667 nm fluorescence (AID 1117); conditions: alpha-BTX-A647 binding fluorescence, higher = more signal
Alpha-bungarotoxin (Bungarus multicinctus), sequence (P60615 whole entry, looked up): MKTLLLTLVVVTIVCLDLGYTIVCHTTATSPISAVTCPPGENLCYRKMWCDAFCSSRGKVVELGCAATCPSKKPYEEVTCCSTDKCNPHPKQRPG

SMILES	composite z-score [1]	composite z-score [2]	composite z-score [3]	z-score [4]	composite z-score [5]	composite z-score [6]	composite z-score [7]	composite z-score [8]	composite z-score [9]	composite z-score [10]	composite z-score [11]	z-score [12]	composite z-score [13]	composite z-score [14]	composite z-score [15]	composite z-score [16]	composite z-score [17]	composite z-score [18]	composite z-score [19]	composite z-score [20]
CO[C@H]1O[C@H](CO)[C@@H](OC(=O)Nc2ccc3c(c2)OCO3)[C@H](OC(=O)Nc2ccccc2-c2ccccc2)[C@@H]1OC(=O)Nc1ccccc1-c1ccccc1	1.29	0.277	0.542	0.176 (inactive)	1.38	1.15	0.23	0.936	0.271	-0.548	1.36	-2.26	0.232	1.6	0.116	0.0601	0.184	0.902	1.28	0.614
COCCOC(=O)N1C(=O)[C@@]2(c3ccccc31)[C@H](C(N)=O)[C@H]1C(=O)O[C@H](c3ccccc3)[C@H](c3ccccc3)N1[C@@H]2c1ccccc1OCCO	1.31	0.756	0.799	-0.0592 (inactive)	1.23	0.98	0.483	0.584	0.516	0.617	1.32	-2.2	0.565	2.3	0.668	-0.0118	-0.0035	0.162	4.3	2.62
C[C@@H]1C=CCC(=O)OC[C@H](C)C(=O)N2CCC[C@H]2C(=O)OC1	1.12	-0.457	-0.769	-0.479 (inactive)	0.825	1.21	1.26	0.829	2.21	-1.04	0.685	-1.06	0.851	-0.725	-1.26	-0.22	0.0188	0.0419	0.96	-0.285
C=CCOC(=O)[C@H]1[C@@H]2C(=O)O[C@@H](c3ccccc3)[C@@H](c3ccccc3)N2[C@@H](c2ccc(OCCOC(=O)[C@H]3C[C@H]4C(=O)N[C@@H](Cc5ccccc5)C(=O)N4[C@H]3c3ccc(O)cc3)cc2)[C@]12C(=O)Nc1ccccc12	1.4	-0.206	-0.361	0.72 (inactive)	1.15	1.18	0.892	1.22	1.06	-1.01	0.516	-1.32	0.933	0.743	0.0731	-0.0735	-0.0709	-0.112	0.985	1.46
O=C1CCCC2OC12C(O)CCc1ccccc1 (stereo not given)	-0.2	-0.45	-0.503	0.00999 (inactive)	0.558	0.263	0.548	0.495	0.372	0.399	-0.118	-0.862	0.585	-0.429	-0.552	0.0516	-0.206	-0.175	0.0788	0.176
NCCCCCNC(=O)[C@@H]1C[C@@H]2C(=O)N3CCC[C@H]3C(=O)N2[C@@H]1c1cccc(OCCO)c1	0.963	1.61	0.948	-0.298 (inactive)	0.506	0.821	0.515	0.984	1.17	1.63	0.933	-1.03	0.781	1.38	0.929	0.0024	0.315	1.55	1.72	0.482
CC(C)=NOCc1ccc(-c2cc(-c3ccccc3)no2)cc1	0.0628	-0.285	-0.515	0.468 (inactive)	0.356	0.283	0.279	-0.026	0.32	0.216	-0.0501	-0.115	0.384	-0.555	-0.498	-0.0701	-0.214	-0.139	0.0444	-0.0299
COC(=O)CC=C[C@@H](C)[C@H](OC)c1ccccc1Br	-0.581	-0.133	-0.499	-0.0767 (inactive)	0.0042	0.169	0.181	0.231	0.503	0.887	-0.0017	0.14	0.406	-0.0557	-0.346	-0.116	-0.279	-0.482	0.188	-0.152
O=C1[C@H]2[C@H]3[C@H](O)[C@H](O)CC(=NOCc4ccccc4)[C@H]3CC[C@H]2C(=O)N1c1cccc(Oc2ccccc2)c1	0.669	-0.421	-0.469	0.639 (inactive)	0.787	0.596	0.349	0.911	0.487	-0.0134	0.934	0.162	0.389	0.364	-0.177	0.0145	-0.16	-0.305	0.683	0.684
CC(CCC(=O)OC[C@H]1O[C@H](C#Cc2ccccc2)C=C[C@@H]1Oc1ccc(C)cc1)=NOC[C@@H](O)[C@H]1O[C@@H]2OC(C)(C)O[C@@H]2[C@H]1O	0.373	-0.339	-0.505	0.29 (inactive)	-0.369	-0.579	-1.03	-0.638	-0.335	0.302	-0.263	-1.13	-0.15	-0.873	0.0923	-0.18	-0.439	-0.118	0.416	-0.469
CC(=O)OC[C@H]1O[C@@H](ON=C[C@@H](C)[C@H](OCc2ccccc2)C(C)C)[C@H](OC(C)=O)[C@@H](OC(C)=O)[C@@H]1OC(C)=O	-0.0075	0.129	0.169	0.14 (inactive)	-0.167	0.623	0.338	-0.39	-1.22	-1.82	0.162	-0.518	0.619	0.336	-0.815	-0.0754	-0.19	-0.144	-0.563	0.226
CC1CC/C=C\[C@H]2OC34C=CCN(C(C)C)C(=O)[C@H]3N(CCCO)C(=O)[C@@H]4C2C(=O)O1 (stereo not given in full)	1.29	-0.268	0.0886	-0.037 (inactive)	-0.79	-0.785	-1.74	-1.21	-1.23	-0.476	-0.249	-0.513	-0.523	-1.04	0.271	-0.184	-0.181	-0.0898	0.646	-1.54
